Format in all cases: functional
For test [1], the system named is Plasmodium falciparum. In words: GSK_TCMDC: Inhibition of Plasmodium falciparum 3D7 in whole red blood cells, using parasite LDH activity as an index of growth. Test compounds present at 2uM.
In test [2] the test system is Plasmodium falciparum. In words: GSK_TCMDC: Inhibition of Plasmodium falciparum Dd2 in whole red blood cells, using parasite LDH activity as an index of growth. Test compounds present at 2uM.
The subject of the next test is HepG2. In words: GSK_TCMDC: Percent inhibition of human HepG2 cell line. Test compounds present at 10uM.

The text below walks through data of ChEMBL document CHEMBL1157539, “Thousands of chemical starting points for antimalarial lead identification” (Nature, 2010).

For the molecule `O=S(=O)(Nc1cccc(CCN2CCC(N3CCCCC3)CC2)c1)c1ccc(Oc2ccccc2)cc1`, the results for the Inhibition in the test with Plasmodium falciparum [1], in the test with Plasmodium falciparum [2] and in the test with HepG2 were 100%, 25% and 28%, respectively.

On to `CCOc1ccccc1CNc1nccc(NCCc2cn(C)c3ccccc23)n1`, for which the Inhibition in the test on Plasmodium falciparum [1] turned out to be 98%; in the test with Plasmodium falciparum [2], 62%; with HepG2, 27%.

For `COc1ccc(-c2ccnc(-c3cccc(-c4ccccn4)n3)c2)cc1`, the values for the Inhibition in the test on Plasmodium falciparum [1], in the test with Plasmodium falciparum [2] and in the test with HepG2 were 97%, 84% and 44%, respectively.

Regarding `Cc1ccccc1CNc1nccc(NCCC(=O)Nc2ccccc2)n1.O=C(O)C(F)(F)F`, the results for the Inhibition with Plasmodium falciparum [1], with Plasmodium falciparum [2] and in the test with HepG2 were 90%, 15% and 16%, respectively.

As to `O=C(CSc1ccccn1)Nc1c(F)cccc1F`, the Inhibition is reported as 88% in the test on Plasmodium falciparum [1], 0% in the test on Plasmodium falciparum [2] and 0% in the test on HepG2.

Consider `Fc1ccc2[nH]c(-c3ccc(-c4cccc(CN5CCN(CCN6CCOCC6)CC5)c4)cc3)nc2c1.O=C(O)C(F)(F)F`, for which the Inhibition is reported as 100% in the test with Plasmodium falciparum [1], 100% in the test on Plasmodium falciparum [2] and 35% in the test with HepG2.

Take `CNS(=O)(=O)Cc1ccc(Nc2nccc(Nc3cccc4c3cnn4C(=O)Nc3ccccc3)n2)cc1`: the values for the Inhibition in the test with Plasmodium falciparum [1], with Plasmodium falciparum [2] and in the test with HepG2 were 89%, 5% and 45%, respectively.

As for `COc1ccc(CN2CCC(NCc3ccc(C(F)(F)F)cc3)CC2)cc1.O=C(O)C(F)(F)F`, the Inhibition is given as 97% with Plasmodium falciparum [1], 0% with Plasmodium falciparum [2] and 37% in the test on HepG2.

As for `Cc1cc(C2CCN(CCCCNC(=O)c3ccc(NC(=O)c4ccc(Cl)cc4)cc3)CC2)c(C)cc1OCc1ccncc1.Cl`, the Inhibition in the test on Plasmodium falciparum [1] stood at 100%; in the test with Plasmodium falciparum [2], 92%; with HepG2, 33%.

Consider `Cl.c1ccc(-c2ccc3c(Nc4ccc5[nH]ncc5c4)ccnc3c2)nc1`, for which the Inhibition with Plasmodium falciparum [1] was found to be 100%; in the test on Plasmodium falciparum [2], 99%; in the test with HepG2, 99%.

Regarding `CCOc1cc(C(=O)NC2CCN(Cc3ccccc3)CC2)ccc1-c1nc2cc(Cl)c(F)cc2[nH]1`, the figures for the Inhibition in the test with Plasmodium falciparum [1], in the test with Plasmodium falciparum [2] and in the test with HepG2 were 100%, 51% and 13%, respectively.
